Results from PubChem BioAssay AID434927 (Sanford-Burnham Center for Chemical Genomics, 2010).
A number with no mark means an inactive call. Activity calls are given as the source filed them.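 The calls were made as follows: active = inhibition above about 23% in any of six single-dose repeats (limit read from the data); inactive = the rest.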

These compounds were tested against Intestinal-type alkaline phosphatase (Homo sapiens) (UniProt P09923) (assay: human IAP inhibitors, confirmation, biochemical, luminescence, single concentration, uHTS hits (AID 434927;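 also: plate controls were DMSO wells with enzyme for no effect and wells lacking enzyme for full effect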)). Conditions: purified human IAP, CDP-Star luminescence, 30 min; at 8.3 µM; active compounds read high.
Intestinal-type alkaline phosphatase (Homo sapiens), sequence (P09923 whole entry, looked up): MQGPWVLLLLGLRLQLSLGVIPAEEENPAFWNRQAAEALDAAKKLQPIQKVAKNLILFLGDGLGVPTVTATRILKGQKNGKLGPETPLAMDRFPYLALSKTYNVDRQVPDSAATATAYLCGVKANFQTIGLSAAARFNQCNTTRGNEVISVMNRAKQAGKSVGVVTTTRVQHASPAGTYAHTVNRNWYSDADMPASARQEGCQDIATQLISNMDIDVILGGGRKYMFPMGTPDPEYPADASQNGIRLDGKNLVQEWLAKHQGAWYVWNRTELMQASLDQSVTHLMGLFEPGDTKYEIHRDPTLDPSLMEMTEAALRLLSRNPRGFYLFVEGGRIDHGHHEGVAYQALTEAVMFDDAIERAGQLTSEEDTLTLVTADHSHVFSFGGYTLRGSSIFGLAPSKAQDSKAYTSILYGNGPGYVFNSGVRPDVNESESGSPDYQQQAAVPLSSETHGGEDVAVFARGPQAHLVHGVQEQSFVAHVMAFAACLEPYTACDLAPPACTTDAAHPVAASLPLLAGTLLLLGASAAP

Question: For `O=C(NNC(=S)NC(=O)c1ccccc1[N+](=O)[O-])c1ccccc1O`, which inhibition is on record?
Answer: 27.4% (active)

Question: Which inhibition does the source give for `CC(C)C(=O)NC(=S)Nc1ccccc1C(=O)Nc1ccccc1` here?
Answer: -108%

Question: With `CC(C)(C)N/N=C/c1c(O)n(-c2ccc(Cl)cn2)c(=O)c2ccccc12` as the compound, how does the inhibition read?
Answer: -93.3%

Question: Which inhibition does the source give for `COc1ccccc1CN1CCC(n2nccc2NC(=O)CCCc2ccccc2)CC1` here?
Answer: -112%

Question: For `CCOc1cccc(-c2nc(C(N)=O)c3[nH]c(=O)n(-c4cccc(Cl)c4)c3n2)c1O`, which inhibition is on record?
Answer: -74.5%

Question: Which inhibition does the source give for `O=C(Cc1ccc(Cl)c(Cl)c1)NNC(=S)NCC1CCCO1` (centres undefined) here?
Answer: -97.6%

Question: With `CC(C)Oc1ccc(CCC(=O)NNC(=S)NCc2ccccc2)cc1` as the compound, how does the inhibition read?
Answer: 46.5% (active)

Question: With `O=C(N/N=C/c1cccc([N+](=O)[O-])c1)c1nc2ccccc2c(=O)[nH]1` as the compound, how does the inhibition read?
Answer: 33.3% (active)

Question: With `NC(=O)c1ccc(NC(=O)C2CCCC2)cc1` as the compound, how does the inhibition read?
Answer: -40.2%

Question: For `Cc1cc(Br)ccc1SCC(=O)OC/C(O)=C(\C#N)c1nc2ccccc2[nH]1`, which inhibition is on record?
Answer: -67.4%

Question: For `COc1ccccc1C1=NN(C2=NN=C(N)Cc3ncnn32)C(O)(C(F)(F)F)C1` (centres undefined), which inhibition is on record?
Answer: 45.2% (active)

Question: How did the inhibition turn out when `CN(Cc1ccccc1)C(=O)c1[nH]cnc1C(=O)Nc1nccs1` was run?
Answer: -141%

Question: For `COc1ccc(OC)c(NC(=O)c2cc(-c3cc(C)ccc3O)n[nH]2)c1`, which inhibition is on record?
Answer: -41.7%

Question: How did the inhibition turn out when `CC1Cn2c(nnc2C23CC4CC(CC(C4)C2)C3)S1` (centres undefined) was run?
Answer: 95.1% (active)

Question: For `COc1ccc(CC2CC(=O)N(c3ccc(C)cc3)C2=O)cc1` (centres undefined), which inhibition is on record?
Answer: 23.2% (active)

Question: How did the inhibition turn out when `CCOc1ccc(NC(=O)CSc2nncn2C)cc1` was run?
Answer: -83.5%

Question: `Cc1cccc(OCC(=O)NNC(=O)c2ccc3nc[nH]c3c2)c1` was tested. Which inhibition did it give?
Answer: -117%

Question: For `COc1ccc(NC(=S)NNC(=O)c2nnn(-c3ccccc3)c2C)cc1`, which inhibition is on record?
Answer: 24% (active)

Question: Which inhibition does the source give for `Cc1nc2c3ccccc3nc(NNC(=O)CCC(=O)NCCN3CCN(c4ccccc4)CC3)n2n1` here?
Answer: -97.4%
